Measurements as given in PubChem BioAssay AID602449 (Sanford-Burnham Center for Chemical Genomics, 2012).
The whole screen tested about 360,000 compounds, of which about 5,000 (1.4%) were called active.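 How the source made its calls: active means inhibition of 50% or more, scaled per plate between neutral and stimulator controls; inactive means the rest.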 Shown is part of a subset that was picked to be rich in actives.

Assay: mitochondrial permeability transition pore inhibitors, primary screen, biochemical, isolated mouse mitochondria, absorbance (AID 602449);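 further: 0% = DMSO wells given calcium and 100% = 1 mM EGTA wells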
Settings: Ca2+ swelling absorbance, 30 min, at 10 µM, active compounds read high

Row | SMILES | inhibition
1 | Cc1c(C(=O)NCC2CC2)sc(=O)n1Cc1cccc(F)c1 | -2.3% (inactive)
2 | Cc1cc(C(=O)COC(=O)C2CC2)c(C)n1-c1ccc(F)cc1 | 0.2% (inactive)
3 | O=C(Nc1cc(S(=O)(=O)N2CCOCC2)ccc1Cl)c1cc(=O)c2ccccc2o1 | -1.5% (inactive)
4 | O=C(Nc1cccc(S(=O)(=O)NC2=NCCC2)c1)c1ccc(F)cc1F | -0.6% (inactive)
5 | O=C(Nc1ccc(OC(F)(F)F)cc1)c1ccc2c(c1)no[n+]2[O-] | 82.5% (active)
6 | CN(CC(=O)Nc1ccc(S(=O)(=O)N2CCCC2)cc1)Cc1ccc(Cl)c(Cl)c1 | 3.3% (inactive)
7 | COc1ccc(-n2c(C)cc(C(=O)CSc3nnc(-c4cccs4)o3)c2C)cc1 | 91% (active)
8 | CC(Oc1ccc(F)cc1)C(=O)Nc1ccccc1C(=O)NC1CC1 (configuration not stated) | -1.6% (inactive)
9 | C=CCN(CC=C)S(=O)(=O)c1ccc(C(=O)Nc2nc3c(s2)CCc2ccccc2-3)cc1 | -1.2% (inactive)
10 | N#Cc1c(NC(=O)CCCl)sc2c1CCCCC2 | 0.2% (inactive)
11 | O=C(CN1C(=O)CC(c2ccccc2)=Nc2ccccc21)NC1CCCCC1 | -0.4% (inactive)
12 | COC(=O)c1ccc(NC(=O)c2ccccc2NS(=O)(=O)c2ccccc2)cc1 | 102% (active)
13 | CC(C)(C)c1ccc(S(=O)(=O)N2CCN(C(=O)c3ccc4c(c3)C(=O)N(Cc3ccncc3)C4=O)CC2)cc1 | 32.6% (inactive)
14 | C=CCOc1ccccc1CNn1c(C)n[nH]c1=S | -0.7% (inactive)
15 | NS(=O)(=O)c1ccc(NC(=S)N2CCCC2)cc1 | -0.2% (inactive)
16 | Cc1noc(C)c1COC(=O)c1cc2ccccc2cc1O | 1% (inactive)
17 | O=C(NNc1ccccc1Cl)C(O)(c1cccc(C(F)(F)F)c1)c1cccc(C(F)(F)F)c1 | 90% (active)
18 | O=C(NC1CCN(Cc2ccccc2)CC1)c1cc(Br)c(Br)[nH]1 | 66.2% (active)
19 | CSCc1cc(N(C)C)nc(SCc2ccc(Cl)cc2Cl)n1 | 1.1% (inactive)
20 | Cc1nc(SCC(=O)NC2CCCCC2C)c(C#N)c(C)c1C (configuration not stated) | 0.8% (inactive)
21 | CN(CC(=O)Nc1cccc(F)c1)C(=O)C1=COCCO1 | -2.6% (inactive)
22 | O=C(Nc1ccc(Cl)cc1)c1csc([C@H]2C[C@H](O)[C@@H](CO)O2)n1 | -0.6% (inactive)
23 | Cc1nc(CNS(=O)(=O)c2ccc(Oc3ccccc3)cc2)cs1 | 88.7% (active)
24 | CC(=O)c1c(C)oc2ccc(NS(=O)(=O)c3ccccc3)cc12 | -0.4% (inactive)
25 | CCCOC(=O)CC1C(=O)NCCN1Cc1ccc(F)cc1 (configuration not stated) | 0.6% (inactive)
26 | COCCN1C(=O)C(=O)/C(=C(/O)c2ccc(S(=O)(=O)N3CCCCC3)cc2)C1c1ccc(OC)c(OC)c1 (configuration not stated) | -0.3% (inactive)

Row | SMILES | inhibition
27 | CCc1cccc(NC(=S)N(CCN(C)C)C2CCN(C(C)C)CC2)c1 | -1.2% (inactive)
28 | COc1ccc(/C=C/C(=O)Nc2ccc(C34CC5CC(CC(O)(C5)C3)C4)cc2)cc1OC | -0.1% (inactive)
29 | O=C(Nc1cccc(F)c1)c1coc(=O)c(Br)c1 | 92.1% (active)
30 | COc1ccccc1Oc1ccc(S(=O)(=O)Nc2cccnc2)cc1 | 82.5% (active)
31 | O=C(COc1ccc(Cl)cc1)Nc1ccc2c(c1)OCO2 | -0.4% (inactive)
32 | CC1(C)Cc2c(cnn2-c2cccc(F)c2)C(NC(=O)c2cc[n+]([O-])cc2)C1 (configuration not stated) | -0.8% (inactive)
33 | O=C(NCc1cn2ccsc2n1)Nc1cccc(Cl)c1 | -1.5% (inactive)
34 | COc1ccc(NC(C)=O)cc1NC(=O)CN1CCN(C2c3ccccc3-c3ccccc32)CC1 | -1.5% (inactive)
35 | O=C(O)c1cc2c(cc1NC(=O)c1c(F)cccc1Cl)OCCCO2 | -1.5% (inactive)
36 | CC(C)(C)n1c(=O)[nH]c2c(c1=O)CCC2 | -1.7% (inactive)
37 | CCCNC(=O)c1ccccc1NC(=O)CSCc1ccc(OC)cc1 | 0% (inactive)
38 | COc1cccc(NC(=O)COc2cc(C)cc3oc(=O)cc(C)c23)c1 | 0.4% (inactive)
39 | Cc1ccc(NS(=O)(=O)c2ccc(F)cc2)nc1 | -0.6% (inactive)
40 | COc1cc(SC)ccc1C(=O)Nc1nc(C)cs1 | 0.2% (inactive)
41 | S=C(NCc1cccs1)Nc1ccc(Cl)cc1 | 23.7% (inactive)
42 | Cc1ccnc(NC(=O)CCC(=O)N(CC(=O)NCc2ccccc2)Cc2ccco2)c1 | -0.3% (inactive)
43 | CN(CCc1ccccc1)C(=O)c1cccc(NC(=O)Cc2cccc(NC(=O)C3CCCN(C(=O)CCc4ccccc4)C3)c2)c1 (configuration not stated) | -0.3% (inactive)
44 | Cc1cc(C(=O)NC2CC(C)(C)Cc3c2cnn3-c2ccccc2)n[nH]1 (configuration not stated) | -0.7% (inactive)
45 | O=S(=O)(NC(=S)Nc1ccccc1)c1ccc(F)cc1 | -0.7% (inactive)
46 | CC(=O)c1c(C)[nH]c(C(=O)COC(=O)CCOc2ccc(C)cc2)c1C | -2.4% (inactive)
47 | O=C(NCCNc1ccc([N+](=O)[O-])cc1Cl)c1ccccc1F | 1% (inactive)
48 | CCc1nc2c(OCc3ccc(Cl)cc3Cl)cccn2c1N(C)C(=O)C(C)C | -3.5% (inactive)
49 | O=C(Nc1ccc2c(c1)OCCO2)c1ccc(Cl)c(S(=O)(=O)N2CCCCC2)c1 | 9% (inactive)
50 | CN(C)CCNC(=O)c1cccc(-c2cnc3c(NC=O)cc(-c4cccc(C(F)(F)F)c4)cn23)c1 | -2.1% (inactive)
51 | COC(=O)C1(C)NC(c2ccccc2OC)C2C(=O)N(c3ccccc3)C(=O)C21 (configuration not stated) | 1.1% (inactive)
52 | CCc1oc(-c2ccc(OC)cc2)c(C(=O)OCCCCCO)c1C(C)OCCO (configuration not stated) | 0.2% (inactive)

Row | SMILES | inhibition
53 | CC(C)(C)c1ccc(SCCc2ccncc2)cc1 | 105% (active)
54 | COc1cc(NS(=O)(=O)c2ccc(NC(=S)NC(=O)c3ccccc3)cc2)nc(OC)n1 | -1.6% (inactive)
55 | N=c1n(Cc2ccc(Cl)cc2)c2ccccc2n1CC(O)c1ccco1 (configuration not stated) | 83.7% (active)
56 | CCc1cccc(CC)c1NC(=O)COc1ccccc1C(=O)c1cc(C#N)c(=O)n(C2CCCCC2)c1 | 1% (inactive)
57 | COC(=O)c1c(C)[nH]c(C(=O)NCCc2ccc(S(N)(=O)=O)cc2)c1C | 0.1% (inactive)
58 | O=C(OC(C(=O)NC1CCCC1)c1ccc(F)cc1)c1ccno1 (configuration not stated) | -3.3% (inactive)
59 | Cc1c(C)n2c(SCC(=O)NC3CCCC3)nnc2[nH]c1=O | -1.2% (inactive)
60 | Cc1cccc(NC(=O)Nc2cccc(Oc3c(F)c(F)c(F)c(F)c3F)c2)c1 | 93.2% (active)
61 | N#CCCN(C(=O)Nc1ccc(Cl)c(Cl)c1)C1CCCCC1 | 20.5% (inactive)
62 | CCCCc1nc(NCc2ccccc2)c(C#N)c2c1CCCC2 | 5.4% (inactive)
63 | CS(=O)(=O)N(CC(=O)Nc1ccc(Cl)c(Cl)c1)C1CCCCC1 | 61.3% (active)
64 | O=S1(=O)CC(NCc2ccccc2)C(Nc2ccc(Cl)cc2)C1 (configuration not stated) | -0.2% (inactive)
65 | O=C(CN1CCCCCC1)Nc1ccc(S(=O)(=O)N2CCCCC2)cc1 | 0.7% (inactive)
66 | Cc1[nH]n(-c2cccc(Cl)c2)c(=O)c1-c1ccc(Cl)cc1 | 102% (active)
67 | C[C@H](CO)N1C[C@H](C)[C@@H](CN(C)S(=O)(=O)c2ccc(F)cc2)Oc2ccc(NC(=O)CCC(F)(F)F)cc2C1=O | 0.8% (inactive)
68 | CCCNC(=O)CN(Cc1ccccc1F)S(=O)(=O)c1ccc(C)cc1 | 1.8% (inactive)
69 | O=C(Nc1cccc(C(F)(F)F)c1)c1ccc(N2CCNCC2)c([N+](=O)[O-])c1 | 69.8% (active)
70 | CC(=O)c1c(C)oc2ccc(NS(=O)(=O)c3ccc(C(=O)O)cc3)cc12 | 0.1% (inactive)
71 | O=C(NCc1ccncc1)C1CCCN(S(=O)(=O)c2ccc(Br)cc2)C1 (configuration not stated) | -0.9% (inactive)
72 | CCC(C)[C@H]1COCCS(=O)(=O)N1Cc1ccc(C)cc1 (some centres not stated) | -0.2% (inactive)
73 | CCCS(=O)(=O)N1CCCC(C(=O)NCCN2CCCCC2C)C1 (configuration not stated) | -1.3% (inactive)
74 | CCOC(=O)c1cc2cc(-c3c(C(=O)OCC)oc4cc(O)cc(O)c4c3=O)ccc2o1 | 50.9% (active)
75 | Cc1ccccc1N1CC(C(=O)Nc2nnc(SCCC3OCCO3)s2)CC1=O (configuration not stated) | -2.6% (inactive)
76 | O=C(c1cc(COc2c(F)cccc2F)on1)N1CCSCC1 | 2% (inactive)
77 | Cc1cc([N+](=O)[O-])ccc1NCc1cccc([N+](=O)[O-])c1 | 6.8% (inactive)
78 | CCSc1nsc(NC(=O)Nc2cccc(C(C)=O)c2)n1 | 87.2% (active)

Row | SMILES | inhibition
79 | CC(Sc1nnc(C2CC2)n1C1CC1)C(=O)Nc1ccc(C(N)=O)cc1 (configuration not stated) | 0.5% (inactive)
80 | Cc1ccc(N(Cc2cc(=O)[nH]c3ccccc23)C(=O)CCl)cc1 | -0.5% (inactive)
81 | O=C(CSc1n[nH]c(-c2cccnc2)n1)Nc1ccc(Cl)cc1 | 1.2% (inactive)
82 | Cc1cc(NC(=O)Nc2ccc(Cl)cc2)n(-c2ccccc2)n1 | 70.8% (active)
83 | COC(=O)/C(C#N)=C/c1occc1C | 1.6% (inactive)
84 | COc1ccc(CC(=O)N[C@@H](CCSC)c2nc3ccccc3[nH]2)cc1 | -1.3% (inactive)
85 | Cc1cccc(NS(=O)(=O)c2ccc(C(=O)NCC(C)(C)N3CCOCC3)cc2)c1C | 1.5% (inactive)
86 | O=C(CNCCC1=CCCCC1)Nc1ccccc1N1CCCCCC1 | 11.6% (inactive)
87 | O=C(COC(=O)c1ccc[nH]c1=O)Nc1ccc2c(c1)OC(F)(F)O2 | 3% (inactive)
88 | CCCCOC(=O)CCCc1ccc([N+](=O)[O-])cc1[N+](=O)[O-] | 1.5% (inactive)
89 | CCc1cc(C(=O)OC)c(NC(=O)CC2Sc3ccc(C(F)(F)F)cc3NC2=O)s1 (configuration not stated) | 3.8% (inactive)
90 | CC(=O)c1c(C)[nH]c(C(=O)OCC(=O)Nc2sc3c(c2C#N)CCCC3)c1C | 98.8% (active)
91 | O=C(Nc1nnc(C2COc3ccccc3O2)o1)c1ccc(F)cc1 (configuration not stated) | -3% (inactive)
92 | NC(=O)C1CCN(C(=O)c2ccc(C(F)(F)F)cc2)CC1 | -3.2% (inactive)
93 | CC1=NC2(CCCc3c2no[n+]3[O-])N(O)C1(C)C (configuration not stated) | 0.8% (inactive)
94 | O=C(NCCOc1ccccc1Cl)C(=O)Nc1ccccc1 | -1.3% (inactive)
95 | CCN(C(=O)CSc1nnc(-c2ccc(OC(F)F)cc2)n1N)C1CCS(=O)(=O)C1 (configuration not stated) | -1.1% (inactive)
96 | COc1ccc(S(=O)(=O)N2CCN(C(C)C(=O)Nc3ccc(C(C)C)cc3)CC2)cc1 (configuration not stated) | 0.5% (inactive)
97 | CC(C)c1ccc(NC(=S)NC2CC3C=CC2C3)cc1 (configuration not stated) | 73.8% (active)
98 | CCOc1cc2[nH]c(=O)n(CCC(=O)NCc3ccc(OC)cc3)c(=O)c2cc1OCC | -0.2% (inactive)
99 | CC(=O)c1c(C)[nH]c(C(=O)CN2C(=O)NC(C)(C)C2=O)c1C | -0.1% (inactive)
100 | CC(C)CC(=O)N/C(N)=N/c1nc2ccccc2s1 | 81.8% (active)
101 | O=C(Cn1nc(CNc2ccc(Cl)cc2)[n+]2c1CCCCC2)c1ccc(Cl)cc1 | 29.5% (inactive)
102 | Cc1cccc(NC(=S)NCc2ccc3[nH]c4c(c3c2)CCCC4)c1 | 1% (inactive)
